# Most compounds without a hit are left out; they make up all but 17% or so of the library.
# HT1080 IDH1KD tx – kills HT-1080 cells with IDH1 knockdown; HT-1080 IDH1 knockdown viability, ATP luminescence, 48 h; Potency, µM (doses to about 46.1 µM), for inactives: at the highest dose activity, negative = toxicity, hits mostly cytotoxic; hit rate 2% among 360,000;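 further: 0% = DMSO wells and -100% = cell-free medium wells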
#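 Assay cells: HT-1080 with IDH1 knockdown, 750 per well, RPMI/5% FBS. Exposure: 48 h at 37 °C following 2 h pre-incubation. Read: CellTiter-Glo luminescence; fitted concentration-response, curve class assigned.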
# TGFb inhibitor – inhibitors of TGF-b signaling; AID 588855; hit rate 1.2% among 410,000; Potency, µM (titrated, usually from 46.1 µM), for inactives: at the highest dose activity, negative = inhibition, hits mostly inhibitors; HepG2 CAGA-GFP TGF-b/SMAD3 reporter, GFP fluorescence, 18 h; TGF-beta stimulated, 500 pg/mL final; further: on the % scale 0 is the no-effect control and ±100 the full control effect; nearly all actives have a fitted effect of over 65% in size
#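 HEPG2 CAGA-GFP reporter cells (1000/well, DMEM with 1% FBS) received compounds, then recombinant TGF-beta at 500 pg/mL final for 18 hours at 37 degrees C. Per-cell GFP summed per well was normalised to unstimulated and stimulated DMSO controls before curve fitting.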
# TDP1 cell CPT – DT40-hTDP1 cell growth loss with CPT; chicken DT40 Tdp1-/-;hTDP1 cells + 20 nM CPT, ATP luminescence, 48 h; Potency, µM (series often up to 46.2 µM), for the others: top-dose activity change, negative = growth inhibition, most hits filed as inhibitors; hit rate 12% among 420,000; further: on the % scale 0 is the no-effect control and ±100 the full control effect; nearly all actives have a fitted effect of over 55% in size
#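 Chicken DT40 Tdp1-/- cells complemented with human TDP1, 400 cells/well, exposed to compounds plus 20 nM camptothecin for at least 48 h at 37 C; viability read as ATP content by CellTiter-Glo luminescence.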
# HT1080-NT tox – kills 2HG-producing HT-1080-NT fibrosarcoma cells | Potency, µM (series often up to 46.1 µM), inactives show at the top dose activity, negative = less viability, actives largely listed as cytotoxic | HT-1080-NT fibrosarcoma viability, CellTiter-Glo ATP luminescence, 48 h | hit rate 1.6% among 360,000;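 further: NT is the 2HG producing partner of a matched IDH1 knockdown line; 0% = DMSO-treated cells and -100% = media-only wells without cells; nearly all actives have a fitted effect of over 55% in size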
#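 Luminescent CellTiter-Glo readout after 48 hours of compound exposure at 37 degrees C defined viability of HT-1080-NT cells. Activity was normalized to DMSO wells and cell-free media wells; concentration-response curves were fitted and assigned curve classes.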
# HepG2 tox-1 – kills HepG2 cells in TGF-b inhibitor counter-screen; HepG2 CAGA-GFP viability, ATP luminescence, 18 h; Potency, µM (top dose mostly 46.1 µM), for inactives: at the highest dose activity change, negative = cytotoxicity, most hits filed as cytotoxic; hit rate 0.76% among 410,000
#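 CellTiter-Glo luminescence gave cytotoxicity after 18 hours at 37 degrees C. The cells were HepG2 CAGA-GFP in 1% FBS DMEM, stimulated with 500 pg/mL TGF-beta after compound addition. %Activity was normalised to no-cell wells (complete cell-killing) and DMSO (no toxicity), and curves were fitted and classified.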
# TDP1 cell noCPT – qHTS for Inhibitors of human tyrosyl-DNA phosphodiesterase 1 (TDP1): qHTS in cells in absence of CPT; DT40 Tdp1-/- hTDP1 cells, no CPT, ATP luminescence, 48 h; Potency, µM (titrated, usually from 46.2 µM), without a hit: at the top dose activity change, negative = growth inhibition, hits mostly inhibitors; hit rate 15% among 420,000; further: on the % scale 0 is the no-effect control and ±100 the full control effect; nearly all actives have a fitted effect of over 55% in size
#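 Chicken DT40 Tdp1-/- cells stably complemented with human TDP1 were seeded at 400 cells/well with DMSO in place of 20 nM camptothecin. After compound pinning, cells grew at least 48 hr at 37 °C; viability read by CellTiter-Glo luminescence.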
# TGFb CAGA inh – TGF-b pathway inhibition, cherry-pick retest; shares compounds with TGFb inhibitor; HepG2 CAGA-GFP TGF-b reporter, GFP fluorescence, 18 h; cells stimulated with TGF-beta, 500 pg/mL; Potency, µM (doses to about 46.1 µM), without a hit: at the highest dose activity, negative = inhibition, actives largely listed as inhibitors; hit rate 63% among 1,600; further: on the % scale 0 is the no-effect control and ±100 the full control effect; nearly all actives have a fitted effect of over 65% in size
# HepG2 tox-2 – HepG2 cytotoxicity, TGF-b inhibitor counterscreen | Potency, µM (doses to about 46.1 µM), inactives show at the highest dose activity, negative = cytotoxicity, most hits filed as inhibitors | HepG2 CAGA-GFP viability, ATP luminescence, 18 h; cells stimulated with TGF-beta, 500 pg/mL | shares compounds with TGFb inhibitor | hit rate 27% among 1,600 | AID 720535; further: on the % scale 0 is the no-effect control and ±100 the full control effect; nearly all actives have a fitted effect of over 70% in size
# CCL64 TGFb inh – TGF-b inhibition, CCL64 orthogonal assay; shares compounds with TGFb inhibitor; AID 720536; Potency, µM (series often up to 46.1 µM), without a hit: at the highest dose activity, negative = inhibition, usual class: inhibitors; CCL64 CAGA-GFP reporter, TGF-b stimulated, GFP fluorescence, 18 h; hit rate 41% among 1,600; further: nearly all actives have a fitted effect of over 65% in size
# TGFb COP inh – TGF-b inhibition validated with COP promoter. shares compounds with TGFb inhibitor. HepG2 COP-GFP TGF-b reporter, GFP fluorescence, 18 h; cells stimulated by added recombinant TGF-beta. Potency, µM (top dose mostly 46.1 µM), without a hit: at the highest dose activity, negative = inhibition, actives largely listed as inhibitors. hit rate 3% among 1,600. AID 720537; further: nearly all actives have a fitted effect of over 70% in size
# Numbers without * were called inactive; ? = inconclusive; · = no result given. The call rests on the fitted dose curve; in most records, active means well fitted curve in the direction sought with a large enough effect; inconclusive means small, poorly fitted or top-dose-only effect, or another doubt; inactive means no such curve, though single readings can be large; an effect the other way counts as inactive or inconclusive. Potency means the concentration at half of the fitted maximal effect.
SMILES,HT1080 IDH1KD tx,TGFb inhibitor,TDP1 cell CPT,HT1080-NT tox,HepG2 tox-1,TDP1 cell noCPT,TGFb CAGA inh,HepG2 tox-2,CCL64 TGFb inh,TGFb COP inh
Cc1cc2c(cc1S(=O)(=O)NCc1ccccc1Cl)OCC(=O)N2,·,16.4%,?,·,3.3%,-17.9%,·,·,·,·
O=C1NC(Cc2ccc(O)cc2)c2nc3ccc(F)cc3c(=O)n2-c2cc(Cl)ccc21 (stereo unspecified),-7.6%,-41.3%,-8.8%,3.8%,4.0%,1.6%,·,·,·,·
Cc1cc(O)c(NC(=O)c2cc([N+](=O)[O-])ccc2Cl)cc1C,?,-17.0%,?,?,-15.0%,-27.1%,·,·,·,·
COc1cc(CNCCO)cc(Cl)c1OCc1ccccc1Cl,?,11.2µM*,?,?,-21.8%,?,-94.3%,16.4µM*,29.1µM*,47.2%
COc1ccc(N2CCN(c3oc(/C=C/c4cccc(OC)c4)nc3C#N)CC2)cc1,·,1.4%,-1.9%,·,6.0%,10.2%,·,·,·,·
COc1ccc(-c2nc3ccc(Br)cn3c2Cc2cccc(Cl)c2)cc1OC,?,12.6µM*,?,?,4.0%,20.6µM*,18.4µM*,?,?,21.9%
CC(C)CC(NC(=O)c1cccs1)c1nnc(SCc2ccc(Cl)c(Cl)c2)n1C (stereo unspecified),-33.8%,5.62µM*,?,-21.3%,-22.0%,?,18.4µM*,18.4µM*,?,3.3%
O=C(CN1N=C(c2ccc(Cl)cc2)CCC1=O)NCc1ccc(F)cc1,·,?,-18.1%,·,-25.2%,?,·,·,·,·
CCOC(=O)C1CCN(C(=O)c2c(C)oc3c2C(=O)c2ccccc2C3=O)CC1,-14.7%,4.47µM*,5.17µM*,-5.9%,2.82µM*,7.31µM*,2.06µM*,5.17µM*,7.31µM*,5.8µM*
C/C=C1\COC(C(=O)NCc2ccccc2)(C(F)(F)F)C=C1C=C1CCCCC1 (stereo unspecified),-21.1%,11.2µM*,?,-3.0%,-12.2%,?,?,-24.4%,?,-0.2%
Cc1cc(C)c(NC(=O)Cn2nnc(-c3ccccc3)n2)c(C)c1,·,-0.8%,·,·,6.6%,·,·,·,·,·
Cc1cc(C)c(CN2CCN(C(=O)Cn3cnc4c(OCc5ccccc5)ncnc43)CC2)c(C)c1,?,12.6µM*,8.2µM*,?,-22.6%,2.59µM*,3.66µM*,?,?,39.3%
CC(=O)Oc1c(I)cc(I)cc1C(=O)Nc1ccc(Cl)cc1,20.6µM*,5.01µM*,?,20.6µM*,-35.8%,20.6µM*,4.61µM*,8.2µM*,6.51µM*,45.1%
O=C(c1cc(C2CC2)nn1-c1ccccc1)N1CCN(c2ccccn2)CC1,-0.6%,11.3%,?,4.0%,-3.2%,?,·,·,·,·
Cc1nnc(Sc2cc(NCCCO)c([N+](=O)[O-])c3nonc23)s1,16.4µM*,5.01µM*,1.46µM*,16.4µM*,1.5%,2.06µM*,4.61µM*,23.1µM*,3.26µM*,?
CN1CCC(=C2c3ccccc3CCc3cccnc32)CC1,·,·,14.8%,·,·,8.5%,·,·,·,·
O=S(=O)(CC(CN1CCCCC1)N1CCCCC1)c1ccccc1 (stereo unspecified),?,10µM*,7.31µM*,?,17.8µM*,4.61µM*,13µM*,18.4µM*,4.61µM*,?
COc1ccc(Cc2c(-c3cccc(Br)c3)nc3ccc(Br)cn23)c(C)c1,0.0%,?,?,-11.0%,-25.5%,?,?,?,?,-3.1%
COC(=O)c1cnn(-c2ccc(C(=O)Nc3cccc(C(C)=O)c3)cc2)c1N,·,-1.9%,2.0%,·,-9.4%,5.1%,·,·,·,·
CC(C)C[C@H]1CNC(=S)N1C[C@H]1CCCN1C[C@H](Cc1ccc(O)cc1)N1C[C@H](Cc2ccccc2)N(CC2CCCCCC2)C1=S,-18.2%,?,18.4µM*,-26.5%,-19.5%,18.4µM*,?,-4.2%,?,2.6%
O=C(NCc1nnc(SCc2ccc(F)cc2)n1-c1ccc(F)cc1)C12CC3CC(CC(C3)C1)C2,?,15.8µM*,14.6µM*,?,-0.1%,29.1µM*,?,?,?,47.0%
CC1(C(=O)Nc2ccccc2Cc2ccccc2)CCN1Cc1ccccc1Cl (stereo unspecified),?,12.6µM*,?,?,-14.9%,23.1µM*,9.2µM*,?,16.4µM*,55.9%
COC(=O)c1[nH]c2c(c1C)C(=O)CC(c1ccccc1)C2 (stereo unspecified),?,?,1.3µM*,0.447µM*,1.2%,1.3µM*,?,0.4%,?,-12.3%
COc1cc(CN2CCc3ccccc3C2)ccc1O,?,4.47µM*,0.92µM*,?,-132.8%,0.461µM*,7.31µM*,14.6µM*,2.91µM*,-26.5%
CCN1CCN(S(=O)(=O)c2ccc(Cl)c(C(=O)N(C)CCOc3ccc(Cl)cc3)c2)CC1,?,14.1µM*,18.4µM*,?,-9.3%,14.6µM*,13µM*,?,?,11.8%
COc1ccc(NC(=O)CSc2nnc3ccc(-c4ccncc4)nn23)cc1OC,-0.4%,1.3%,-19.3%,3.8%,-14.4%,5.2%,·,·,·,·

# Assay outcomes: PubChem BioAssay, National Center for Advancing Translational Sciences (NCATS)
